# Bioassay records from PubChem BioAssay.
# HEK293 tox: Cytotoxic Profiling in HEK 293 Cell Line of Diverse Libraries Using Quantitative High-Throughput Screening | HEK 293 viability, ATP luminescence (CellTiter-Glo), 48-72 h | Potency, µM (top dose mostly 115 µM), inactives show at the top dose activity change, negative = cytotoxicity, actives largely listed as inhibitors | 6.6% of 94,000 active | AID 1345083, 2018; further: nearly all actives have a fitted effect of over 60% in size
#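 ATP-coupled CellTiter-Glo luminescence served as viability read-out, recorded 10 min after reagent addition at room temperature. HEK 293 cells, 250 cells/well, had been incubated with pintool-transferred compound for 48 or 72 hr at 37 degree Celsius.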
# hNpr1 antagonist: Natriuretic polypeptide receptor (hNpr1) antagonism - Primary qHTS; Atrial natriuretic peptide receptor 1 (Homo sapiens), P16066; HEK293 hNpr1 GloSensor cGMP, ANP-stimulated luminescence; Potency, µM (titrated, usually from 46.3 µM), without a hit: at the top dose activity change, negative = inhibition, most hits filed as inhibitors; 1.6% of 76,000 active; calls by dose curve; further: nearly all actives have a fitted effect of over 60% in size
#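 HEK293 cells stably expressing human Npr1 and cGMP GloSensor pGS-40F, loaded 2 h with 2% GloSensor reagent, given compound 30 min at room temperature. Luminescence read before and 20 min after 0.1 nM hNppA.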
# FLuc inh: Firefly luciferase inhibition profiling of diverse chemical library using quantitative high-throughput screening; 2.5% of 76,000 active; purified P. pyralis luciferase, luminescence, biochemical; Potency, µM (top dose mostly 115 µM), hits mostly inhibitors; further: nearly all actives have a fitted effect of over 65% in size
# Target sequence (P08659 whole entry, looked up): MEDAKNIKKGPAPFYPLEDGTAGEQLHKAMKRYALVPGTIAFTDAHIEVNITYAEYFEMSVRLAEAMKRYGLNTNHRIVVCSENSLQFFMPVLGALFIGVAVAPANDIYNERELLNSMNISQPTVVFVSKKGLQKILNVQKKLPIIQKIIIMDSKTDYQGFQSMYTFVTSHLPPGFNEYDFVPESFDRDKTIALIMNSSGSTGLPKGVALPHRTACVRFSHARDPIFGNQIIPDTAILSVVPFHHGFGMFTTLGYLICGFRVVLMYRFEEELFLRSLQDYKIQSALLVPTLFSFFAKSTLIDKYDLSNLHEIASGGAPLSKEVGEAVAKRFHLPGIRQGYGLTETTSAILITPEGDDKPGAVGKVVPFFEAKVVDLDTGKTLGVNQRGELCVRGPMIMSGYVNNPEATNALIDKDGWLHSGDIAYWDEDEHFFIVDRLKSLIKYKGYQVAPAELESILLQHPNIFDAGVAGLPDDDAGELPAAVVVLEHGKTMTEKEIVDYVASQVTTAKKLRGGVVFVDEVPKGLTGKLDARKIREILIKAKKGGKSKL
#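 Purified P. pyralis luciferase (10nM final) in 50mM Tris acetate pH 7.5, 10mM Mg acetate, 0.01% Tween-20, 0.05% BSA with 10uM D-luciferin and 10uM ATP. Compounds titrated qHTS. Luminescence imaged on CCD.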
# 3T3 cytotox: Cytotoxic Profiling in NIH 3T3 Cell Line of Diverse Libraries Using Quantitative High-Throughput Screening | NIH 3T3 viability, CellTiter-Glo ATP luminescence, 48-72 h | Potency, µM (highest dose often 96.7 µM), for inactives: top-dose activity change, negative = cytotoxicity, actives largely listed as inhibitors | 4.3% of 94,000 active | AID 1345082, 2018; further: nearly all actives have a fitted effect of over 55% in size
#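 ATP-dependent luminescence (CellTiter-Glo) served as the viability signal for NIH 3T3 cells treated with compound for 48 or 72 hr at 37 °C.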
# The depositor's hits bear a star; i = inactive; u = inconclusive; x = no result given; [ ] = dose if it differs, or a comment. Shown are actives, neighbours in structure and some others; about 11% of the full set was active somewhere. Unless noted, the call rests on the fitted dose curve; in most records, active means well fitted curve in the direction sought with a large enough effect; inconclusive means small, poorly fitted or top-dose-only effect, or another doubt; inactive means no such curve, though single readings can be large; an effect the other way counts as inactive or inconclusive. On the % scale 0 is the no-effect control and ±100 the full control effect; potency means the concentration at half of the fitted maximal effect.
SMILES,HEK293 tox,hNpr1 antagonist,FLuc inh,3T3 cytotox
CN(C)CCN(C)C(=O)c1cc(-c2ccccc2F)cc2c1OCCN2Cc1cccnc1,79µM*,-3%,i,u
O=C(Cc1[nH]nc2ccccc12)N[C@H](c1ccc2c(c1)CCO2)C1CC(O)C1 (stereo partly drawn),-4%,-8%,i,-24%
COc1ccc(-c2cn3c(n2)CO[C@@H](CNC2CCOCC2)C3)cc1,-7%[172 µM],3%[70.6 µM],i,-12%[138 µM]
COc1cccc(-c2nccc3c(=O)cc(N(C)C)oc23)c1,-1%[230 µM],-5%[70.6 µM],i,71µM*
COc1ccc(-c2ccc3ncn(C4CC4)c(=O)c3n2)cc1OC,u,3%[70.6 µM],63µM*,40µM*
O=C([C@@H]1CCCN1c1nccc(Nc2ccccc2Cl)n1)N1CCC(c2ccccc2)CC1,22µM*,x,x,35µM*
N[C@@H]1CC[C@H](C(=O)N2CCN(c3ccncc3)CC2)C1,-1%,3%,i,-10%
CN(C)C(=O)C1CN(C(=O)Nc2cccc(F)c2)CC12CCOCC2 (stereo not drawn),5%,-2%,i,-14%
COc1ccc(Nc2ccnc(N3CCCC(C(=O)NCc4ccc(F)cc4)C3)n2)cc1 (stereo not drawn),u,x,x,28µM*
O=C(NCc1cccs1)c1nc(-c2ccc(Cl)cc2Cl)c2ccccn12,u,2%,i,u
COCCn1ccc2c(C3=CCOCC3)nc(-c3cccc4cn[nH]c34)cc21,79µM*,-16%[70.6 µM],i,u
CCOC(=O)[C@H]1[C@@H](O)C(=O)N(Cc2ccccc2)C12CCN(C(=O)CC(C)(C)C)CC2,u,x,x,22µM*
CC(C)S(=O)(=O)CCNc1nccc(-c2cccnc2)n1,u,-3%,i,-19%
CC(=O)N1C[C@@H]2CCCN3CCC[C@@H]([C@H]23)[C@H]1CCCC(=O)N1CCN(c2ccc(F)cc2)CC1,-6%,1%,i,2%
Cc1cc(C2CCCN2C(=O)c2ccc(-c3ccccc3Cl)o2)no1 (stereo not drawn),45µM*,4%,u,u
COc1ccc2cc(C(=O)N3CCC(Cc4ccc(C(=O)NC5CC5)cc4)CC3)[nH]c2c1,35µM*,u,i,28µM*
N#Cc1cccc(CN2CC[C@@H]3OCC(=O)N(Cc4ccccc4)[C@H]3CC2)c1,100µM*,-15%[70.6 µM],i,u
COCCn1ccnc1C1CCN(C(=O)c2cccc(-n3cccn3)c2)CC1,5%,3%,i,-9%
O=C(O)c1cccc(-c2ccc(OC(F)(F)F)cc2)c1,-24%[172 µM],x,x,-1%[138 µM]
CCC(CC)NC(=O)CCC1CCN(C(=O)c2ccc(C)cc2)CC1,-11%,-13%,40µM*,-6%
O=C(CNC(=O)c1ccc(-c2cnc3ccccc3c2)cc1)NCC1CCCCC1,40µM*,x,x,u
CCN1CCN(CCN2CC3(CCN(C(=O)[C@H](C)NC)CC3)OC2=O)CC1,-3%,0%,i,0%
CCOc1cc(C(=O)N2CCN(c3cc(-c4ccc(Cl)cc4)[nH]n3)CC2)cc(OCC)c1OCC,35µM*,-5%,i,32µM*
CC#CCn1cc2c3c(cccc31)[C@H](CC(C)C)N[C@H](C(=O)NCc1ccc(OC)cc1)C2,u,0%,i,u
c1ccc(-c2ccccc2Nc2cnc3ccc(-n4ccnc4)nn23)cc1,32µM*,u,i,25µM*
SMILES,HEK293 tox,hNpr1 antagonist,FLuc inh,3T3 cytotox
COc1cccc(CN2CCCC(NC(=O)Nc3ccccc3OC)C2)c1 (stereo not drawn),-28%,0%,i,-22%
O=C(c1ccc2oc(-c3ccnc(Cl)c3)nc2c1)N1CCOCC1,u,x,x,35µM*
COc1ccc(CC(=O)Nc2ccc3c(c2)CN(CCOc2ccccc2)C(=O)C(C)O3)cc1 (stereo not drawn),45µM*,-17%,i,u
O=C(c1cccs1)N1CCC(N(C(=O)NCCc2ccccc2)C2CCOCC2)CC1,i,x,x,u
CCn1cnnc1-c1nn(C)c2c1CN(C(=O)c1noc(C)c1COc1cccc(C)c1)CC2,-13%,x,x,-15%
CCOc1ccccc1CN1CCCCCCNC(=O)CC1c1ccccc1 (stereo not drawn),32µM*,-1%,i,25µM*
CC1(CCCCc2ccccc2)COc2ccc(C(=O)NCCN3CCOCC3)cc2N1 (stereo not drawn),89µM*,-2%[70.6 µM],i,79µM*
